Assay [1] in a line: cAMP Responsive Elements (CRE) small molecule antagonists, cell-based qHTS assay: qHTS cell viability counter screen (AID 2060913). Note: nearly all actives have a fitted effect of over 40% in size. Summed up:
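HEK293T CRE-bla, 2,000 cells/well, 18 h preincubation; cpd in DMSO + NKH477 0.25 uM final, 3 h 37 C/5% CO2; LiveBLAzer 2 h RT, then CellTiter-Glo 30 min RT, luminescence.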
For orientation: qHTS replaces the single test concentration by a dilution series.

The nature of assay [2]: cAMP Responsive Elements (CRE) small molecule agonists, cell-based qHTS assay: qHTS cell viability counter screen (AID 2060914). Note: nearly all actives have a fitted effect of over 50% in size. The gist of the method:
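In the same wells as the reporter read, viability of CRE-bla HEK 293T cells was quantified by CellTiter-Glo luminescence after a 3 h compound exposure.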

Values joined by “and” are separate entries in the source; they are usually repeats but may differ in a detail not shown here. Identical values can stand only once. Records with an inconclusive call do not appear. Unmarked numbers belong to inactive results. Active and inactive are the calls of the source. Calls come from the whole dose curve; as a rule, active = well fitted cell-killing curve with a large enough effect in the repeat runs; inconclusive = weak or mixed curves, or effect the other way; inactive = flat fitted curve, though single readings scatter.

54 compounds from PubChem BioAssay (Tox21) can be followed below.
% is set by controls: 0 for no effect and ±100 for the full control effect; potency is the fitted concentration of half-maximal effect.

With `C=C(C)C(=O)Nc1ccc(Cl)c(Cl)c1`, the Potency entry in assay [1] and in assay [2] was “inactive” in each case.
`OCCOCCOCCOCCOCCO`: the Potency entry in assay [1] and in assay [2] was “inactive” each time.
As to `CC(NC(CCc1ccccc1)C(=O)O)C(=O)N1C(=O)N(C)CC1C(=O)O` (stereo not drawn), the Potency result in assay [1] and in assay [2] was “inactive” each time.
As to `Cc1cc(CCN2CCN(c3nsc4ccccc34)CC2)cc2c1NC(=O)CC2(C)C`, the Potency in assay [1] and in assay [2] was 68.6 µM (active) in each case.
Regarding `CCOC(=O)OCC`, the Potency result in assay [1] and in assay [2] was “inactive” each time.
As to `CCCC(O)C(O)CO` (stereo not drawn), the Potency result in assay [1] and in assay [2] was “inactive” each time.
As for `O=C1OCCO1`, the Potency entry in assay [1] and in assay [2] was “inactive” in each case.
As for `COC(=O)Nc1nc2ccc(C(=O)c3cccs3)cc2[nH]1`, the Potency result in assay [1] and in assay [2] was “inactive” each time.
In the case of `Cc1cc(C2(c3cc(C)c(O)cc3C)OS(=O)(=O)c3ccccc32)c(C)cc1O`, the Potency entry in assay [1] and in assay [2] was “inactive” each time.
For the compound `NS(=O)(=O)c1cc2c(cc1Cl)NC=NS2(=O)=O`, the Potency entry in assay [1] and in assay [2] was “inactive” throughout.
Take `C[Si](C)O[Si](C)(C)O[Si](C)(C)O[Si](C)C`: the Potency entry in assay [1] and in assay [2] was “inactive” in each case.
On to `CC(C)N(c1ccccc1)C(C)C`, for which the Potency result in assay [1] and in assay [2] was “inactive” throughout.
Consider `CC(C)CCCCCCOC(=O)CCCCC(=O)OCCCCCCC(C)C`, for which the Potency entry in assay [1] and in assay [2] was “inactive” throughout.
As to `c1ccncc1`, the Potency result in assay [1] and in assay [2] was “inactive” each time.
Take `CN(C)CCCN`: the Potency entry in assay [1] and in assay [2] was “inactive” in each case.
In the case of `COc1ccc(Cl)cc1C`, the Potency entry in assay [1] and in assay [2] was “inactive” throughout.
Take `CCCOc1ccc2nc(NC(=O)OC)[nH]c2c1`: the Potency entry in assay [1] and in assay [2] was “inactive” each time.
`c1ccc(-c2ccccn2)nc1`: the Potency result in assay [1] and in assay [2] was “inactive” each time.
For the compound `CC/C(=C(/c1ccc(O)cc1)c1ccc(OCCN(C)C)cc1)c1ccccc1`, in assay [1], the Potency is 37.6 µM (active). Moreover, the Potency entry in assay [2] was “inactive”.
Regarding `CN1Cc2cc(C(=O)N3CCC(C4CCNCC4)CC3)ccc2NC(CC(=O)O)C1=O` (stereo not drawn), the Potency entry in assay [1] and in assay [2] was “inactive” in each case.
On to `Cc1c(OCC(F)(F)F)ccnc1CS(=O)c1nc2ccccc2[nH]1` (stereo not drawn), for which the Potency entry in assay [1] and in assay [2] was “inactive” in each case.
For `CCOc1ccc2nc(S(N)(=O)=O)sc2c1`, the Potency result in assay [1] and in assay [2] was “inactive” in each case.
Take `C=CCCCCCCCCOC(C)=O`: the Potency entry in assay [1] and in assay [2] was “inactive” throughout.
Take `CCCCCCCCCCCCCC[N+](C)(C)C`: the Potency was 52.7 µM (active) and 48.5 µM (active) in assay [1]; 52.7 µM (active) in assay [2].
As for `Cc1ccc(Cl)cc1Cl`, the Potency result in assay [1] and in assay [2] was “inactive” throughout.
As for `CCCCC(CC)C(=O)OCCOCCOCCOC(=O)C(CC)CCCC` (stereo not drawn), the Potency entry in assay [1] and in assay [2] was “inactive” in each case.
On to `CCC(C)C=O` (stereo not drawn), for which the Potency result in assay [1] and in assay [2] was “inactive” each time.
Regarding `CCCCCCCCCCC=CC1CC(=O)OC1=O` (stereo not drawn), the Potency entry in assay [1] and in assay [2] was “inactive” in each case.
Take `CCC(CC)(CC(=O)Nc1cccc(/C=C/c2nc(C3CCC3)cs2)c1)C(=O)O`: the Potency result in assay [1] and in assay [2] was “inactive” throughout.
For `O=C(O)Cn1c(=O)n(Cc2ccc(Br)cc2F)c(=O)c2ccc(Cl)cc21`, the Potency result in assay [1] and in assay [2] was “inactive” in each case.
As to `CC1CC(OC(=O)C(O)c2ccccc2)CC(C)(C)N1C` (stereo not drawn), the Potency entry in assay [1] and in assay [2] was “inactive” each time.
For `c1ccc2nccnc2c1`, the Potency entry in assay [1] and in assay [2] was “inactive” each time.
Take `COc1ccc(C(=O)c2cccc(O)c2)c(OC)c1`: the Potency entry in assay [1] and in assay [2] was “inactive” in each case.
`Oc1ccccc1O`: the Potency entry in assay [1] and in assay [2] was “inactive” throughout.
As for `NC(=O)/N=N/C(N)=O`, the Potency entry in assay [1] and in assay [2] was “inactive” throughout.
Take `Nc1ccc(-c2ccc(F)cc2)cc1`: the Potency entry in assay [1] and in assay [2] was “inactive” throughout.
For the compound `Oc1ccc(Nc2ccccc2)cc1`, the Potency result in assay [1] and in assay [2] was “inactive” in each case.
In the case of `Cc1cccc2sc(N)nc12`, the Potency result in assay [1] and in assay [2] was “inactive” each time.
As for `CN(C)C(=O)COC(=O)Cc1ccc(OC(=O)c2ccc(N=C(N)N)cc2)cc1`, the Potency entry in assay [1] and in assay [2] was “inactive” in each case.
With `Cc1c[nH]c(=O)[nH]c1=O`, the Potency entry in assay [1] and in assay [2] was “inactive” each time.
For `COc1ccc(OC(=O)N(CC(=O)O)Cc2ccc(OCCc3nc(-c4ccccc4)oc3C)cc2)cc1`, the Potency result in assay [1] and in assay [2] was “inactive” each time.
For `O=C1OC(=O)c2cc(-c3ccc4c(c3)C(=O)OC4=O)ccc21`, the Potency entry in assay [1] and in assay [2] was “inactive” each time.
`CCCCCCCCS(=O)(=O)Cl`: the Potency result in assay [1] and in assay [2] was “inactive” throughout.
In the case of `CC(C)(C)c1cc(CCC(=O)NN)cc(C(C)(C)C)c1O`, the Potency result in assay [1] and in assay [2] was “inactive” in each case.
Take `CC[N+](CC)(CC(=O)Nc1c(C)cccc1C)Cc1ccccc1` (tested in a mixture with another compound): the Potency result in assay [1] and in assay [2] was “inactive” each time.
As to `CCCC(=O)OCc1ccccc1`, the Potency result in assay [1] and in assay [2] was “inactive” throughout.
As for `Nc1ccccc1Nc1ccccc1`, the Potency entry in assay [1] and in assay [2] was “inactive” in each case.
In the case of `CC(CC(=O)Cl)CC(C)(C)C` (stereo not drawn), the Potency entry in assay [1] and in assay [2] was “inactive” in each case.
For the compound `Cc1ccc(C(C)NC(=O)[C@@H](NC(=O)OC(C)C)C(C)C)cc1` (stereo partly drawn), the Potency entry in assay [1] and in assay [2] was “inactive” in each case.
In the case of `CCCCOCCCC`, the Potency result in assay [1] and in assay [2] was “inactive” in each case.
In the case of `C[C@@H](c1ncncc1F)C(O)(Cn1cncn1)c1ccc(F)cc1F` (stereo partly drawn), the Potency result in assay [1] and in assay [2] was “inactive” throughout.
For the compound `NC(=O)Cn1c(=O)cc(CCN2CCN(c3nccc4sccc34)CC2)c2ccc(F)cc21`, the Potency entry in assay [1] and in assay [2] was “inactive” in each case.
In the case of `CC1(C)OC[C@@H]2O[C@@]3(C(=O)O)OC(C)(C)O[C@H]3[C@@H]2O1`, the Potency entry in assay [1] and in assay [2] was “inactive” each time.
For `CCCC(=O)O[C@]1(C(=O)COC(=O)CC)CC[C@H]2[C@@H]3CCC4=CC(=O)CC[C@]4(C)[C@H]3[C@@H](O)C[C@@]21C`, the viability change, negative = cytotoxic in assay [1] was 9.89% [at 18.9 µM]. For the same compound, the activity change, negative = cytotoxicity in assay [2] is -7.63% [at 18.9 µM].
